Bioassay records (PubChem)
Pf growth 96h – inhibits malaria parasite growth, 96 h; Potency, µM (series often up to 28.7 µM), without a hit: at the top dose activity change, negative = inhibition, usual class: inhibitors; AID 504834; actives 6.9% (n = 320,000); P. falciparum luciferase reporter growth, 96 h; further: potency means the concentration at half of the fitted maximal effect; on the % scale 0 is the no-effect control and ±100 the full control effect
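Two-generation exposure (96 h) targets delayed-death phenotype. Reporter parasites carrying integrated firefly luciferase, in red cells at 2% hematocrit and 0.05% parasitemia final, kept at 37 C, 5% CO2; luminescence loss indicates inhibition.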
Pf growth 48h – P. falciparum growth inhibition at 48 hours (one generation) | P. falciparum luciferase growth in erythrocytes, 48 h | Potency, µM (highest dose often 28.7 µM), for the others: top-dose activity change, negative = inhibition, usual class: inhibitors | actives 5.9% (n = 310,000) | AID 504832; further: potency means the concentration at half of the fitted maximal effect; on the % scale 0 is the no-effect control and ±100 the full control effect
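Firefly luciferase activity from engineered P. falciparum reports growth; inhibitors lower the luminescent signal. Cultures contained 2% hematocrit erythrocytes at 0.1% final parasitemia.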
Cycloheximide cs – counter-screen for Shiga toxin inhibitors: cycloheximide protein synthesis inhibition | max response, % | cell reporter, cycloheximide protein synthesis inhibition counterscreen | AID 2314 | actives 12% (n = 300,000); in the data active means max response mostly above about 13%, no sharp cut-off; inactive means mostly below about 14%; further: read at 38.3 µM for the half of the compounds with a filed dose; 0% is about no effect
Giardia FBPA inh – inhibitors of Giardia lamblia fructose-1,6-bisphosphate aldolase. A8B2U2. purified Giardia FBPA. Potency, µM (titrated, usually from 59.6 µM), inactives show at the top dose activity, negative = inhibition, actives largely listed as inhibitors. actives 0.71% (n = 290,000); further: potency means the concentration at half of the fitted maximal effect; on the % scale 0 is the no-effect control and ±100 the full control effect; nearly all actives have a fitted effect of over 55% in size
Target sequence (A8B2U2 whole entry, looked up): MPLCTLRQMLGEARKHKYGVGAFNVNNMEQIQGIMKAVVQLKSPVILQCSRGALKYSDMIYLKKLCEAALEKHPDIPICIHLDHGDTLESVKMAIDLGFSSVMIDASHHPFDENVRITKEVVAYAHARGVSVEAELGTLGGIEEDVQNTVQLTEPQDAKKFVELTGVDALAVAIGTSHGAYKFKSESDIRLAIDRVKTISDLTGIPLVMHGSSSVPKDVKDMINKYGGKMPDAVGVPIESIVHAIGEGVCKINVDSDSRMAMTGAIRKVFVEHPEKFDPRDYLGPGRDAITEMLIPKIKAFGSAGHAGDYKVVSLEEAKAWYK
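40 nM FBPA preincubated 10 min at RT with compound (up to 57.5 uM final), then substrate plus GAPDH/TPI/NAD/arsenate coupling and diaphorase/resazurin added. Fluorescence read after 20 min at RT, 525/598 nm.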
Shiga toxin inh – Shiga toxin inhibition | actives 9.2% (n = 290,000) | AID 2315 | Vero cells, Shiga toxin protein synthesis inhibition reporter | inhibition, % at 38.7 µM; in the data active means inhibition mostly above about 28%, no sharp cut-off; inactive means mostly below about 43%; further: 0% is about no effect
NS1 inh – influenza NS1 inhibition; actives 0.4% (n = 270,000); Potency, µM (top dose mostly 46.1 µM), without a hit: top-dose activity, positive = more growth; AID 2326; calls by dose curve; further: potency means the concentration at half of the fitted maximal effect; actives are rising curves; nearly all actives have a fitted effect of over 50% in size
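Recovery from NS1-induced slow growth read by OD600 in budding yeast switched to galactose assay medium (pH 6.0, -URA) at 1:100 dilution. Compound 23 nl per well; the matching strain lacking NS1 serves as control.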
The depositor's hits bear a star. Rows were chosen to be rich in hits. Some 21% of all compounds tested hit in one or more screens of this group. Unless noted, the call rests on the fitted dose curve; in most records, active means well fitted curve in the direction sought with a large enough effect; inconclusive means small, poorly fitted or top-dose-only effect, or another doubt; inactive means no such curve, though single readings can be large; an effect the other way counts as inactive or inconclusive.

N[C@@H]1CCN(O)C1=O was read as Cycloheximide cs -9, Giardia FBPA inh 11% and Shiga toxin inh 1.
`C=CCCC(=O)NC1CCCc2c1cnn2-c1ccccc1F` (stereo unspecified) gave Pf growth 96h inconclusive, Pf growth 48h -7%, Cycloheximide cs -4, Giardia FBPA inh 8%, Shiga toxin inh -6 and NS1 inh -2%.
Cc1ccc(S(=O)(=O)N2CCN(CC(=O)Nc3ccnn3C3CCCC3)CC2)cc1 was read as Pf growth 96h -20% and Pf growth 48h inconclusive.
For Nc1nc(Cl)cc(NCCc2ccc(O)cc2)n1 the results were Pf growth 96h 28%, Pf growth 48h 60%, Cycloheximide cs 15, Giardia FBPA inh -23% and Shiga toxin inh 26.
`CCOc1ccc(N=C2NN=C(c3cc(C)n(CC4CCCO4)c3C)CS2)cc1` (stereo unspecified) gave Pf growth 96h 2.1µM*, Pf growth 48h inconclusive, Cycloheximide cs -1, Giardia FBPA inh -14%, Shiga toxin inh -6 and NS1 inh 14%.
For CC(=O)Nc1ccc(NC(=O)C(C)OC(=O)c2c(NC(C)=O)sc(C)c2C)cc1 (stereo unspecified) the results were Pf growth 96h inconclusive and Pf growth 48h 2%.
`Cn1cccc1Cc1nnc(SCC(=O)Nc2ccccc2F)n1-c1ccc(F)cc1` gave Pf growth 96h inconclusive, Pf growth 48h 13µM*, Cycloheximide cs -4, Giardia FBPA inh 4%, Shiga toxin inh -6 and NS1 inh 10%.
COC(=O)c1ccc(NC(=O)CN2CCN(c3ccccc3C)CC2)cc1 was read as Pf growth 96h 9.3µM*, Pf growth 48h 16%, Cycloheximide cs -1, Giardia FBPA inh 2%, Shiga toxin inh -5 and NS1 inh -29%.
Screening CN(CCOC(=O)c1ccc2c(c1)OCCO2)Cc1ccccc1 returned Pf growth 96h 35%, Pf growth 48h 17%, Cycloheximide cs 41*, Giardia FBPA inh -8%, Shiga toxin inh 19* and NS1 inh -1%.
Screening CSc1ncccc1C(=O)N1CCN(S(=O)(=O)c2ccccc2)CC1 returned Pf growth 96h 28%, Pf growth 48h 2%, Cycloheximide cs 1, Giardia FBPA inh 5%, Shiga toxin inh -15 and NS1 inh inconclusive.
CC(=O)N1CCN(C(=O)c2cc(S(=O)(=O)N3CCCCC3)ccc2Cl)CC1 was read as Pf growth 96h 13% and Pf growth 48h -9%.
For O=C(c1ccc(Br)o1)N1CCN(Cc2ccc3c(c2)OCO3)CC1 the results were Pf growth 96h inconclusive, Pf growth 48h 0%, Cycloheximide cs -2, Giardia FBPA inh 2%, Shiga toxin inh 21 and NS1 inh -2%.
For O=C(N=c1nc2ccccn2s1)c1ccccc1 the results were Pf growth 96h 7%, Pf growth 48h 256%, Cycloheximide cs 41*, Giardia FBPA inh 21%, Shiga toxin inh 152* and NS1 inh 11µM*.
`CCCC(NC(=O)CCl)c1ccccc1` (stereo unspecified) gave Pf growth 96h inconclusive, Pf growth 48h 9.3µM*, Cycloheximide cs 6, Giardia FBPA inh -2%, Shiga toxin inh -4 and NS1 inh 12%.
Oc1ccc(O)cc1 was read as Pf growth 96h inconclusive, Pf growth 48h -12%, Giardia FBPA inh -5% and NS1 inh -6%.
For COCCn1c(=O)c(-c2cccc(C#N)c2)nc2cnc(N(C)C)nc21 the results were Giardia FBPA inh 0%.
For CC(=O)c1ccc(NC(=O)CC(C)S(=O)(=O)c2ccc3c(c2)CCN3C(C)=O)cc1 (stereo unspecified) the results were Pf growth 96h 39%, Pf growth 48h 0%, Cycloheximide cs -2, Shiga toxin inh -2 and NS1 inh 3%.
`CCOC(=O)C(C)n1cnc2c(nnn2-c2ccc(C)cc2)c1=O` (stereo unspecified) gave Pf growth 96h 7.4µM*, Cycloheximide cs 15, Giardia FBPA inh -1%, Shiga toxin inh 14 and NS1 inh -3%.
For Cc1cccc(NC(=O)N2CCC(C(=O)c3ccc(F)cc3)CC2)c1 the results were Pf growth 96h 4%, Pf growth 48h -8%, Cycloheximide cs 1, Giardia FBPA inh -9%, Shiga toxin inh 10 and NS1 inh -37%.
`CCc1ccc(OCC(=O)NC2CC(C)(C)NC(C)(C)C2)cc1` gave Pf growth 96h 6.6µM*, Pf growth 48h inconclusive, Cycloheximide cs -2, Giardia FBPA inh 9%, Shiga toxin inh -1 and NS1 inh 0%.
N#Cc1nc(-c2ccc(F)cc2)oc1NCc1ccco1 was read as Pf growth 96h 29%, Pf growth 48h 7%, Cycloheximide cs 13*, Giardia FBPA inh -5%, Shiga toxin inh 86* and NS1 inh -2%.
Cc1cccc(N=Nc2c(C)nn(-c3ccccc3)c2N)c1C was read as Pf growth 96h 53%, Pf growth 48h 122%, Cycloheximide cs 77*, Giardia FBPA inh 1%, Shiga toxin inh 72* and NS1 inh -5%.
For FC(F)(F)c1ccc(Oc2ccc3ccccc3c2Br)nc1 the results were Pf growth 96h 2.9µM*, Pf growth 48h inconclusive, Cycloheximide cs 4, Giardia FBPA inh -1%, Shiga toxin inh 2 and NS1 inh -17%.
Screening CCOC(=O)C1CCCN(C(=O)c2ccc3[nH]c4c(c3c2)CC(C)CC4)C1 (stereo unspecified) returned Pf growth 96h inconclusive and Pf growth 48h 9.3µM*.
`CCCCC(=O)NC(=S)Nc1ccc(NC(=O)C(C)C)c(OC)c1` gave Pf growth 96h 187%, Pf growth 48h -10%, Cycloheximide cs 7, Giardia FBPA inh 1%, Shiga toxin inh -16 and NS1 inh -2%.
For CN(Cc1nc(-c2cnccn2)no1)Cc1n[nH]c2c1CCCC2 the results were Pf growth 96h 0%, Pf growth 48h 16%, Cycloheximide cs -2, Giardia FBPA inh 0%, Shiga toxin inh 11 and NS1 inh -2%.
Screening S=C(Nc1ccc2nsnc2c1)N1CCCCCC1 returned Pf growth 96h 25%, Pf growth 48h inconclusive, Cycloheximide cs -6, Giardia FBPA inh 6%, Shiga toxin inh 35 and NS1 inh -5%.
